The list shows a part of the results. The hit rate among all sequences tested is not known here.
B1: HC927 (peptide)
chain: CAAETTVRLRAGNASASA
B2: FS-2899 (peptide)
chain: CARCVRICSKAGNASASA
B3: HC2489 (peptide)
chain: CASYPCSAHLAGNASASA
B4: HC1200 (peptide)
chain: CATFALWRVSAGNASASA
B5: HC2005 (peptide)
chain: CAVLCCSMSYAGNASASA
B6: EK4 (peptide)
chain: CATFHKAEYRAGNASASA
B7: FS-1854 (peptide)
chain: CARFRRSETPAGNASASA
B8: FS-2926 (peptide)
chain: CARFRKAYKPAGNASASA
B9: FS-2667 (peptide)
chain: CARFRRSVPRAGNASASA
B10: FS-2818 (peptide)
chain: CARSRRQDVRAGNASASA
B11: FS-1878 (peptide)
chain: CADFVRSITPAGNASASA
B12: FS-2369 (peptide)
chain: CARRFRSVPRAGNASASA
B13: FS-1702 (peptide)
chain: CARFRRAANRAGNASASA
B14: FS-2141 (peptide)
chain: CARFYRYMGRAGNASASA
B15: FS-3094 (peptide)
chain: CARSRRRSGRAGNASASA
B16: FS-1890 (peptide)
chain: CARERRSEEPAGNASASA
B17: HC751 (peptide)
chain: CARAAVCTRGAGNASASA
B18: HC580 (peptide)
chain: CAISWCLWWLAGNASASA
B19: FS-3048 (peptide)
chain: CARRIRPTHPAGNASASA
B20: HC1959 (peptide)
chain: CAPCTTPCSGAGNASASA
B21: FS-2679 (peptide)
chain: CARHPRSPPRAGNASASA
B22: FS-1705 (peptide)
chain: CARFRRLWPCAGNASASA
B23: FS-2836 (peptide)
chain: CARTRRQDIRAGNASASA
B24: HC1321 (peptide)
chain: CASPPVPPPRAGNASASA
B25: FS-2416 (peptide)
chain: CARFRRQQWKAGNASASA
B26: FS-2910 (peptide)
chain: CAREERSWFRAGNASASA
B27: HC1484 (peptide)
chain: CATVTESDIRAGNASASA
B28: FS-2664 (peptide)
chain: CARFRRQDIRAGNASASA

Target: furin, P09958
Sequence (P09958 whole entry): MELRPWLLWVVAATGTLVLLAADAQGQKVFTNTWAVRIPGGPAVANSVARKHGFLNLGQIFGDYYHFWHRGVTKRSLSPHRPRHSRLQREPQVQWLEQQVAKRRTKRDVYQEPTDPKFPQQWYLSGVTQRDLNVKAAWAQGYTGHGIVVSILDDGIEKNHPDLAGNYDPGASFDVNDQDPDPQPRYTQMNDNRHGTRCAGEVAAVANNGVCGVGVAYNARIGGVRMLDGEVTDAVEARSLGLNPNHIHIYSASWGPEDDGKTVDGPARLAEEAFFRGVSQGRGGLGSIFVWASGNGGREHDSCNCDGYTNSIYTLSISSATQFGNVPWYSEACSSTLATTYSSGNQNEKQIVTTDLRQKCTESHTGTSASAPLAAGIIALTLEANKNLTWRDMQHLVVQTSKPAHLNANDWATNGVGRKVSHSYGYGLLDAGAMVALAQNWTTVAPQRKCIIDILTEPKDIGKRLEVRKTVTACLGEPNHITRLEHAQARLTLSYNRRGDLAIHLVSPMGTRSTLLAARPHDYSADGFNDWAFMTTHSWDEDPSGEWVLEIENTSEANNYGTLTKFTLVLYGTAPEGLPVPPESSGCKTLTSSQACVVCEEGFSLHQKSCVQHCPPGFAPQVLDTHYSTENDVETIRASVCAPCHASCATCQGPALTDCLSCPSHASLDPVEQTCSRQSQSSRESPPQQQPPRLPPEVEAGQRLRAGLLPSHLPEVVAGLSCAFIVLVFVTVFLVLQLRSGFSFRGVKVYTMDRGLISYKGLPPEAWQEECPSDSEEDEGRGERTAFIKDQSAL
Assay: furin cleavage Z-score vs untreated control; higher = more cleavage, active = 3.5 or more, inactive = 1 or less, 8 variable residues between constant flanks
How it was run: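 To give the cleavage Z-score, log read counts were set against furin-free reactions, lowess-adjusted and scaled by median absolute deviation. These counts came from PCR adapter-tagged, sequenced DNA released when purified furin cut 8-mer peptides fused to a cDNA oligonucleotide and held on magnetic beads by their N-terminus. Digests were 0.01 ml, 1:10 enzyme:substrate, in 50 mM HEPES pH 7.5 with CaCl2 and NaCl, for 7.5, 15 or 30 min.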

Sequence | furin cleavage Z-score (7.5 min) | furin cleavage Z-score (15 min) | furin cleavage Z-score (30 min)
B1 | 0.749 (inactive) | -0.382 (inactive) | 0.0108 (inactive)
B2 | 1.54 | -0.229 (inactive) | -0.326 (inactive)
B3 | 0.414 (inactive) | -1.17 (inactive) | 1.74
B4 | -1.06 (inactive) | -0.9 (inactive) | -0.368 (inactive)
B5 | 0.0781 (inactive) | 1.47 | 0.67 (inactive)
B6 | -1.71 (inactive) | -2.3 (inactive) | -0.599 (inactive)
B7 | 6.5 (active) | 5.93 (active) | 5.18 (active)
B8 | 0.349 (inactive) | -0.617 (inactive) | -0.661 (inactive)
B9 | 8.62 (active) | 7.98 (active) | 7.02 (active)
B10 | 1.35 | 3.52 (active) | 2.66
B11 | -0.721 (inactive) | -0.817 (inactive) | -2.11 (inactive)
B12 | -0.464 (inactive) | 0.0993 (inactive) | 0.454 (inactive)
B13 | 7.75 (active) | 10.5 (active) | 7.34 (active)
B14 | 0.0635 (inactive) | 0.964 (inactive) | -0.333 (inactive)
B15 | 1.03 | 0.486 (inactive) | 1.5
B16 | -0.884 (inactive) | 3.45 | 0.678 (inactive)
B17 | 0.0348 (inactive) | -0.103 (inactive) | -0.127 (inactive)
B18 | -1.57 (inactive) | -0.298 (inactive) | -1.76 (inactive)
B19 | -1.48 (inactive) | -0.376 (inactive) | -2.07 (inactive)
B20 | -0.283 (inactive) | -0.0949 (inactive) | 0.269 (inactive)
B21 | 2.12 | 2.59 | 4.01 (active)
B22 | -0.433 (inactive) | -0.574 (inactive) | 0.464 (inactive)
B23 | 3.19 | 3.96 (active) | 4.46 (active)
B24 | 0.641 (inactive) | 2.74 | 1.49
B25 | -0.28 (inactive) | -0.542 (inactive) | -0.363 (inactive)
B26 | 1.59 | -0.354 (inactive) | -1.01 (inactive)
B27 | -1.23 (inactive) | -2.19 (inactive) | -1.8 (inactive)
B28 | 2.04 | 2.56 | 4.18 (active)
